We go through 24 compounds from PubChem BioAssay (Tox21).

Inconclusive results are not listed. Unmarked numbers belong to inactive results. Active and inactive are the calls of the source. Calls come from the whole dose curve; as a rule, active = well fitted cell-killing curve with a large enough effect in the repeat runs; inconclusive = weak or mixed curves, or effect the other way; inactive = flat fitted curve, though single readings scatter.
% is set by controls: 0 for no effect and ±100 for the full control effect.

The test can be described thus: cAMP Responsive Elements (CRE) small molecule antagonists, cell-based qHTS assay: qHTS cell viability counter screen (AID 2060913). Note: nearly all actives have a fitted effect of over 40% in size. To be noted: CRE-bla HEK293T viability, CellTiter-Glo luminescence, 5 h; series mostly up to 92.4 µM; viability change, negative = cytotoxic: at the top concentration. Summed up:
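CRE-bla HEK293T cells were seeded in assay medium with 10% dialyzed FBS, incubated 18 hrs at 37 C, then exposed to compounds plus 0.25 uM final NKH477 for 3 hrs. Viability was read by CellTiter-Glo luminescence after 30 min, in the same wells.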
Consider `CCCCCCCCCCCCCN1CC(C)OC(C)C1` (centres undefined), for which the “viability change, negative = cytotoxic” value is 5.13%.
Same read-out and setting: to `C[N+]1(CCF)[C@@H]2CC[C@H]1CC(OC(=O)C(O)(c1ccccc1)c1ccccc1)C2` (some centres undefined) belongs 1.88% [at 42.5 µM].
Take `CCCCCCCCCCCCBr`: the “viability change, negative = cytotoxic” value was -13.3%.
Still for that read-out and setting: to `CCOCn1c(-c2ccc(Cl)cc2)c(C#N)c(Br)c1C(F)(F)F` belongs -26.9%.
The same measure, in the same setting: the result for `Sc1ccccc1Cl` reads -1.16% [at 42.5 µM].
Regarding `CC[n+]1ccccc1`, the Potency entry is “inactive”.
On the same count and under the same terms, the result for `Cl` reads “inactive”.
In the case of `O=[N+]([O-])c1ccc([As](=O)(O)O)cc1`, the Potency result is “inactive”.
For the compound `CN(C)CCc1c[nH]c2cccc(OP(=O)(O)O)c12`, the “viability change, negative = cytotoxic” value is -1.61%.
On to `Nc1ccc([N+](=O)[O-])cc1N`, for which the Potency result was “inactive”.
Same read-out and setting: the result for `Cc1ccc([N+](=O)[O-])cc1C` reads “inactive”.
For `Clc1ccc(CO/N=C(\Cn2ccnc2)c2ccc(Cl)cc2Cl)c(Cl)c1`, the “viability change, negative = cytotoxic” value is -13% [at 42.5 µM].
With `Clc1nc(Cl)nc(Nc2ccccc2Cl)n1`, the “viability change, negative = cytotoxic” value was 1.83%.
On to `CC1(C)Cc2cccc(O)c2O1`, for which the Potency entry is “inactive”.
With `COP(N)(=S)OC`, the “viability change, negative = cytotoxic” value is -1.92%.
As to `OC(c1ccc(Cl)cc1)(c1cncnc1)c1ccccc1Cl` (centres undefined), the Potency result is “inactive”.
In the case of `CCOP(=O)(OCC)Oc1cc(C)nc(C(C)C)n1`, the “viability change, negative = cytotoxic” value was -1.2%.
The same measure, in the same setting: to `C[C@]12CC[C@H]3[C@@H](CCC4=CC(=O)CC[C@@H]43)[C@@H]1CC[C@@H]2OC(=O)CCC1CCCCC1` belongs 0.477% [at 42.5 µM]; to `CCOC(=O)NC(=S)Nc1ccccc1NC(=S)NC(=O)OCC`, -2.68%; to `CC(CC(C(N)=O)(c1ccccc1)c1ccccc1)N(C)C` (centres undefined), -1.24% [at 42.5 µM].
Same read-out and setting: to `CC(Cl)CCl` (centres undefined) belongs 0.515%.
The same measure, in the same setting: to `O=C(O)CBr` belongs 1.96%; to `Cn1c(N)nc2c3cccnc3ccc21`, -1.65%.
`CCO[C@H]1O[C@@H]2OC3(C)CC[C@H]4[C@H](C)CC[C@@H]([C@H]1C)[C@@]24OO3`: the “viability change, negative = cytotoxic” value is -0.238% [at 42.5 µM].
